Potency data for 17 compounds are collected here from PubChem BioAssay (NCATS).

Molecules are shown by their SMILES. Several values for one entry are separate records, joined by “and”; a condition that tells them apart may be missing. Identical values can stand only once. Results filed as inconclusive are left out. Activity calls are given as the source filed them. Calls follow the shape of the dose curve; as a rule, active = well fitted curve in the direction sought with a large enough effect; inconclusive = small, poorly fitted or top-dose-only effect, or another doubt; inactive = no such curve, though single readings can be large; an effect the other way counts as inactive or inconclusive.

The nature of assay [1]: qHTS of pediatric cancer cell lines to identify multiple opportunities for drug repurposing: Primary screen for U-2 OS cells (AID 1347096). Also: nearly all actives have a fitted effect of over 50% in size. The procedure, abridged: (§1)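 Cells (500-1,000/well) in growth media were settled 5 h at 37 degrees C, then given compounds for 48 h. Viability was read as CellTiter-Glo luminescence. Primary runs used MIPE at 11 points (0.78 nM-46 µM) and NPC at 8 points (0.59 nM-46 µM); follow-ups used 11 points.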
For orientation: qHTS replaces the single test concentration by a dilution series.

Assay [2] can be described thus: qHTS of pediatric cancer cell lines to identify multiple opportunities for drug repurposing: Primary screen for Saos-2 cells (AID 1347097). Also: nearly all actives have a fitted effect of over 40% in size. Also: potency is read from the fitted curve at half-maximal effect. The procedure, abridged:
(§2)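 Viability was measured as metabolically active cells after 48 hours of treatment, read by CellTiter-Glo luminescence. Compounds were tested at multiple final concentrations, giving concentration-response curves.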

Assay [3] in a line: qHTS of pediatric cancer cell lines to identify multiple opportunities for drug repurposing: Primary screen for SK-N-SH cells (AID 1347098).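 Also: DMSO served as neutral control and bortezomib at 2.3 µM as positive control; nearly all actives have a fitted effect of over 65% in size.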 In outline:
(§3)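 Cells (500-1,000/well) rested 5 h, then received compounds for 48 h; metabolically active cells were measured by CellTiter-Glo luminescence. Final concentrations spanned up to 46 µM (MIPE, 11-point) or 0.59 nM-46 µM (NPC, 8-point) in primary screens, 11-point in follow-ups.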

A short description of assay [4]: qHTS of pediatric cancer cell lines to identify multiple opportunities for drug repurposing: Primary screen for NB1643 cells (AID 1347099). Also: nearly all actives have a fitted effect of over 50% in size. Also: potency is read from the fitted curve at half-maximal effect. The procedure, abridged:
as §2

The nature of assay [5]: qHTS of pediatric cancer cell lines to identify multiple opportunities for drug repurposing: Primary screen for LAN-5 cells (AID 1347100). Also: potency is read from the fitted curve at half-maximal effect. The procedure, abridged:
as §1

The nature of assay [6]: qHTS of pediatric cancer cell lines to identify multiple opportunities for drug repurposing: Primary screen for BT-12 cells (AID 1347101). Also: nearly all actives have a fitted effect of over 25% in size. Also: potency is read from the fitted curve at half-maximal effect. The procedure, abridged:
as §3

Assay [7] can be described thus: qHTS of pediatric cancer cell lines to identify multiple opportunities for drug repurposing: Primary screen for Rh18 cells (AID 1347102). Also: nearly all actives have a fitted effect of over 65% in size. The procedure, abridged: as §1
Assay [8] can be described thus: qHTS of pediatric cancer cell lines to identify multiple opportunities for drug repurposing: Primary screen for OHS-50 cells (AID 1347103). Also: nearly all actives have a fitted effect of over 40% in size. Also: potency is read from the fitted curve at half-maximal effect. In outline:
as §3

Assay [9] can be described thus: qHTS of pediatric cancer cell lines to identify multiple opportunities for drug repurposing: Primary screen for RD cells (AID 1347104). Also: nearly all actives have a fitted effect of over 55% in size. The procedure, abridged: as §2
The nature of assay [10]: qHTS of pediatric cancer cell lines to identify multiple opportunities for drug repurposing: Primary screen for MG 63 (6-TG R) cells (AID 1347105). Also: nearly all actives have a fitted effect of over 50% in size. In outline: as §2
Assay [11] in a line: qHTS of pediatric cancer cell lines to identify multiple opportunities for drug repurposing: Primary screen for control Hh wild type fibroblast cells (AID 1347106).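 Also: series mostly up to about 46 µM; a drop in luminescence marks cytotoxicity and a rise apparent proliferation; nearly all actives have a fitted effect of over 55% in size.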 The procedure, abridged: as §1
A short description of assay [12]: qHTS of pediatric cancer cell lines to identify multiple opportunities for drug repurposing: Primary screen for Rh30 cells (AID 1347107). Also: series mostly up to about 46 µM; nearly all actives have a fitted effect of over 75% in size. The procedure, abridged: as §1
Assay [13] can be described thus: qHTS of pediatric cancer cell lines to identify multiple opportunities for drug repurposing: Primary screen for Rh41 cells (AID 1347108).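 Also: series mostly up to about 46 µM; luminescence drop marks cytotoxic hits; nearly all actives have a fitted effect of over 70% in size.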 The procedure, abridged: as §2
Assay [14] is described as follows: qHTS of pediatric cancer cell lines to identify multiple opportunities for drug repurposing: Confirmatory screen for BT-12 cells (AID 1347112). Also: nearly all actives have a fitted effect of over 55% in size. Also: potency is read from the fitted curve at half-maximal effect. In outline: as §1
Assay [15] can be described thus: qHTS of pediatric cancer cell lines to identify multiple opportunities for drug repurposing: Confirmatory screen for LAN-5 cells (AID 1347113). Also: nearly all actives have a fitted effect of over 65% in size. Also: potency is read from the fitted curve at half-maximal effect. In outline:
as §1

Assay [16] is described as follows: qHTS of pediatric cancer cell lines to identify multiple opportunities for drug repurposing: Confirmatory screen for DAOY cells (AID 1347114). Also: nearly all actives have a fitted effect of over 65% in size. Also: potency is read from the fitted curve at half-maximal effect. The procedure, abridged: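 Viability measured as metabolically active cells via CellTiter-Glo luminescence following 48 hours of compound exposure, 11-point dilutions in confirmatory testing. 500-1,000 cells/well plated 5 hours before dosing; controls were DMSO and 2.3 µM bortezomib.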

Assay [17] in a line: qHTS of pediatric cancer cell lines to identify multiple opportunities for drug repurposing: Confirmatory screen for NB-EBc1 cells (AID 1347115).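 Also: cells exposed to compound for 48 h before the viability read; nearly all actives have a fitted effect of over 45% in size.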 In outline:
as §1

The nature of assay [18]: qHTS of pediatric cancer cell lines to identify multiple opportunities for drug repurposing: Confirmatory screen for NB1643 cells (AID 1347109). Also: potency is read from the fitted curve at half-maximal effect; nearly all actives have a fitted effect of over 45% in size. In outline: as §1
Assay [19] can be described thus: qHTS of pediatric cancer cell lines to identify multiple opportunities for drug repurposing: Confirmatory screen for SK-N-MC cells (AID 1347111).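 Also: potency is read from the fitted curve at half-maximal effect; cells exposed to compound for 48 h before the readout; nearly all actives have a fitted effect of over 70% in size.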 The procedure, abridged: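 Metabolically active cells were quantified by ATP-dependent luminescence (CellTiter-Glo, 15 min at room temperature) following 48 h treatment. Cells had been plated at 500-1,000 per well and settled for 5 h beforehand.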

With `COc1ccccc1OCC(O)COC(N)=O` (stereo unspecified), the Potency entry in assay [1], in assay [2], in [3], in [4], in assay [5] and in [6] was “inactive” throughout. Moreover, the Potency entry in assay [7], in [8], in [9], in [10], in assay [11] and in [12] was “inactive” each time.
With `CCN[C@H]1C[C@H](C)S(=O)(=O)c2sc(S(N)(=O)=O)cc21`, the Potency entry in assay [1], in assay [2], in assay [3], in assay [4], in assay [5] and in assay [6] was “inactive” in each case. Also, the Potency entry in assay [7], in [8], in assay [9], in assay [10], in [11] and in [12] was “inactive” in each case. Also, the Potency entry in assay [13] is “inactive”.
For the compound `OC(Cn1cncn1)(Cn1cncn1)c1ccc(F)cc1F`, the Potency entry in assay [1], in assay [2], in assay [3], in assay [4], in assay [5] and in [6] was “inactive” in each case. Also, the Potency result in assay [7], in [9], in assay [10], in assay [11] and in [12] was “inactive” in each case.
As for `CCn1cc(C(=O)O)c(=O)c2cc(F)c(N3CCNCC3)nc21`, the Potency entry in [1], in assay [2], in [3], in assay [4], in assay [5] and in [6] was “inactive” each time. Further, the Potency result in assay [7], in assay [9], in assay [10], in [11] and in assay [12] was “inactive” throughout.
As for `COc1ccc2c(c1)c(CC(=O)OCC(=O)O)c(C)n2C(=O)c1ccc(Cl)cc1`, the Potency result in assay [1], in assay [2], in assay [3], in [4], in assay [5] and in assay [6] was “inactive” throughout. Moreover, the Potency entry in assay [7], in assay [8], in [9], in assay [10], in assay [11] and in assay [12] was “inactive” throughout.
As to `COCCCOc1cc(C[C@@H](C[C@H](N)[C@@H](O)C[C@H](C(=O)NCC(C)(C)C(N)=O)C(C)C)C(C)C)ccc1OC`, the Potency result in assay [1], in assay [2], in assay [3], in assay [4], in assay [5] and in assay [6] was “inactive” in each case. Besides, the Potency result in assay [7], in assay [9], in assay [10], in assay [11] and in [12] was “inactive” in each case.
Consider `O=P(O)(O)C(O)(Cc1cccnc1)P(=O)(O)O`, for which the Potency result in assay [1], in [2], in assay [3], in [4], in assay [5] and in [6] was “inactive” each time. Also, the Potency entry in assay [7], in assay [8], in assay [9], in assay [10], in assay [11] and in assay [12] was “inactive” each time.
For `COC(c1ccccc1)(c1ccccc1)[C@H](Oc1nc(C)cc(C)n1)C(=O)O`, the Potency entry in assay [1], in [2], in assay [3], in [4], in assay [5] and in assay [6] was “inactive” each time. The Potency entry in [7], in assay [8], in assay [9], in assay [10], in assay [11] and in assay [12] was “inactive” throughout. The Potency result in assay [13] was “inactive”.
`CS(=O)(=O)c1ccc([C@@H](O)[C@@H](CO)NC(=O)C(Cl)Cl)cc1`: the Potency result in assay [1], in assay [2], in assay [3], in [4], in assay [5] and in assay [6] was “inactive” each time. The Potency entry in assay [7], in assay [8], in assay [9], in assay [10], in assay [11] and in assay [12] was “inactive” throughout. In addition, the Potency result in assay [13], in assay [14], in assay [15], in assay [16] and in [17] was “inactive” each time.
Consider `O=C(O)c1cn(C2CC2)c2cc(N3CCNCC3)c(F)cc2c1=O`, for which the Potency entry in [1], in [2], in assay [3], in assay [4], in assay [5] and in [6] was “inactive” throughout. In addition, the Potency result in assay [7], in assay [8], in [9], in assay [10], in assay [11] and in assay [12] was “inactive” throughout.
For the compound `CC[C@H](NC(C)C)[C@H](O)c1ccc(O)c2[nH]c(=O)ccc12`, the Potency entry in [1], in assay [2], in [3], in [4], in assay [5] and in [6] was “inactive” in each case. The Potency result in [7], in [8], in [9], in assay [10], in assay [11] and in [12] was “inactive” in each case. Besides, the Potency entry in assay [13] is “inactive”.
`C[C@@H]1CN(c2c(F)c(N)c3c(=O)c(C(=O)O)cn(C4CC4)c3c2F)C[C@H](C)N1`: the Potency result in [1], in assay [2], in [3], in assay [4], in [5] and in assay [6] was “inactive” in each case. The Potency result in assay [7], in assay [8], in [9], in assay [10], in assay [11] and in [12] was “inactive” in each case. Also, the Potency entry in [13] was “inactive”.
As for `CC(C)C1CCC(C(=O)N[C@H](Cc2ccccc2)C(=O)O)CC1` (stereo partly specified), the Potency entry in assay [1], in assay [2], in [3], in assay [4], in assay [5] and in assay [6] was “inactive” each time. In addition, the Potency entry in assay [7], in [8], in assay [9], in assay [10], in [11] and in assay [12] was “inactive” each time. Further, the Potency result in [13] was “inactive”.
For the compound `COc1cc([C@@H]2c3cc4c(cc3[C@H](O)[C@H]3COC(=O)[C@H]23)OCO4)cc(OC)c1OC`, the Potency result in assay [1], in [3], in assay [7], in assay [9], in assay [10] and in [11] was “inactive” in each case. Moreover, in assay [12], the Potency entry is “inactive”. The Potency is 33.5 nM (active) and 2.64 µM (active) in assay [2]; 0.0596 µM (active) in assay [4]; 7.5 nM (active) and 1 nM (active) in assay [5]; 55 nM (active) and 1.9 nM (active) in assay [6]; 30.9 nM (active) and 1 nM (active) in assay [8]; 0.0329 µM (active) in assay [18]. For the same compound, the Potency was 0.0329 µM (active) in assay [19], 0.0522 µM (active) in assay [14], 0.0827 µM (active) in [15] and 0.0147 µM (active) in assay [16].
Consider `CCOC(=O)c1ccc(OC(=O)CCCCCN=C(N)N)cc1`, for which the Potency entry in [1], in assay [2], in [3], in assay [4], in assay [5] and in assay [6] was “inactive” throughout. Moreover, the Potency result in [7], in assay [8], in assay [9], in assay [10], in [11] and in assay [12] was “inactive” each time. For the same compound, in assay [13], the Potency result was “inactive”.
Consider `Nc1nc(N)nc(-c2cc(Cl)ccc2Cl)n1`, for which the Potency result in assay [1], in assay [2], in assay [3], in assay [4], in assay [5] and in assay [6] was “inactive” in each case. For the same compound, the Potency result in assay [7], in [8], in assay [9], in [10], in assay [11] and in assay [12] was “inactive” each time. In addition, the Potency entry in assay [13], in [14] and in [16] was “inactive” throughout. Besides, the Potency in [19] is 1.17 µM (active).
In the case of `CN1CCN(c2c(F)cc3c(=O)c(C(=O)O)cn4c3c2OCN4C)CC1`, the Potency result in assay [1], in assay [2], in [3], in [4], in assay [5] and in assay [6] was “inactive” each time. Moreover, the Potency result in assay [7], in assay [8], in assay [9], in [10], in assay [11] and in assay [12] was “inactive” throughout.
